In PubChem BioAssay (NCATS):
“And” between values parts separate entries of the source, which are not always exact repeats. Equal values may be shown once. Inconclusive results are not listed. The source made the active and inactive calls. Unless noted, calls come from the whole dose curve; as a rule, active = well fitted inhibition curve with a large enough effect; inconclusive = small, poorly fitted or top-dose-only effect; inactive = flat fitted curve, though single readings scatter.

Assays:
CP260 = test: qHTS profiling for inhibitors of Plasmodium falciparum proliferation (AID 504749);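 note: 0% = DMSO vehicle and full inhibition = artemisinin control; nearly all actives have a fitted effect of over 60% in size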; conditions: P. falciparum in erythrocytes, SYBR Green DNA, 72 h; series mostly up to 28.7 µM
Outline: (§1)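 SYBR Green fluorescence (ex 485 nm, em 535 nm) reports parasite DNA after 72 h compound exposure of infected red cells at 0.3% parasitemia, 2.5% hematocrit; signal normalized to 0.29 uM artemisinin and vehicle wells.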

CP262 = test: as above; conditions: P. falciparum in erythrocytes, SYBR Green DNA, 72 h; series mostly up to 28.7 µM
Outline: as §1

CP265 = test: as above; conditions: P. falciparum in erythrocytes, SYBR Green DNA, 72 h; series mostly up to 28.7 µM
Outline: as §1

CP266 = test: as above; conditions: P. falciparum in erythrocytes, SYBR Green DNA, 72 h; series mostly up to 28.7 µM
Outline: as §1

CP268 = test: as above; conditions: P. falciparum in erythrocytes, SYBR Green DNA, 72 h; series mostly up to 28.7 µM
Outline: as §1

CP269 = test: as above; conditions: P. falciparum in erythrocytes, SYBR Green DNA, 72 h; series mostly up to 28.7 µM
Outline: as §1

CP286 = test: as above; conditions: P. falciparum in erythrocytes, SYBR Green DNA, 72 h; series mostly up to 28.7 µM
Outline: as §1

CP291 = test: as above; conditions: P. falciparum in erythrocytes, SYBR Green DNA, 72 h; series mostly up to 28.7 µM
Outline: as §1

CP297 = test: as above; conditions: P. falciparum in erythrocytes, SYBR Green DNA, 72 h; series mostly up to 28.7 µM
Outline: as §1

CP305 = test: as above; conditions: P. falciparum in erythrocytes, SYBR Green DNA, 72 h; series mostly up to 28.7 µM
Outline: as §1

CP315 = test: as above; conditions: P. falciparum in erythrocytes, SYBR Green DNA, 72 h; series mostly up to 28.7 µM
Outline: as §1

CP325 = test: as above; conditions: P. falciparum in erythrocytes, SYBR Green DNA, 72 h; series mostly up to 28.7 µM
Outline: as §1

CP329 = test: as above; conditions: P. falciparum in erythrocytes, SYBR Green DNA, 72 h; series mostly up to 28.7 µM
Outline: as §1

CP335 = test: as above; conditions: P. falciparum in erythrocytes, SYBR Green DNA, 72 h; series mostly up to 28.7 µM
Outline: as §1

DFO2036 = test: as above; conditions: P. falciparum in erythrocytes, SYBR Green DNA, 72 h; series mostly up to 28.7 µM
Outline: as §1

DIV14 = test: as above; conditions: P. falciparum in erythrocytes, SYBR Green DNA, 72 h; series mostly up to 28.7 µM
Outline: as §1

DIV17 = test: as above; conditions: P. falciparum in erythrocytes, SYBR Green DNA, 72 h; series mostly up to 28.7 µM
Outline: as §1

DIV30 = test: as above; conditions: P. falciparum in erythrocytes, SYBR Green DNA, 72 h; series mostly up to 28.7 µM
Outline: as §1

Dd2 = test: as above; conditions: P. falciparum in erythrocytes, SYBR Green DNA, 72 h; series mostly up to 28.7 µM
Outline: as §1

ECU = test: as above; conditions: P. falciparum in erythrocytes, SYBR Green DNA, 72 h; series mostly up to 28.7 µM
Outline: as §1

FAB9 = test: as above; conditions: P. falciparum in erythrocytes, SYBR Green DNA, 72 h; series mostly up to 28.7 µM
Outline: as §1

GB4 = test: as above; conditions: P. falciparum in erythrocytes, SYBR Green DNA, 72 h; series mostly up to 28.7 µM
Outline: as §1

HB3 = test: as above; conditions: P. falciparum in erythrocytes, SYBR Green DNA, 72 h; series mostly up to 28.7 µM
Outline: as §1

ICS = test: as above; conditions: P. falciparum in erythrocytes, SYBR Green DNA, 72 h; series mostly up to 28.7 µM
Outline: as §1

JCK = test: as above; conditions: P. falciparum in erythrocytes, SYBR Green DNA, 72 h; series mostly up to 28.7 µM
Outline: as §1

N140 = test: as above; conditions: P. falciparum in erythrocytes, SYBR Green DNA, 72 h; series mostly up to 28.7 µM
Outline: as §1

P93_24 = test: as above; conditions: P. falciparum in erythrocytes, SYBR Green DNA, 72 h; series mostly up to 28.7 µM
Outline: as §1

P94_40 = test: as above; conditions: P. falciparum in erythrocytes, SYBR Green DNA, 72 h; series mostly up to 28.7 µM
Outline: as §1

PAD = test: as above; conditions: P. falciparum in erythrocytes, SYBR Green DNA, 72 h; series mostly up to 28.7 µM
Outline: as §1

PC15 = test: as above; conditions: P. falciparum in erythrocytes, SYBR Green DNA, 72 h; series mostly up to 28.7 µM
Outline: as §1

PC26 = test: as above; conditions: P. falciparum in erythrocytes, SYBR Green DNA, 72 h; series mostly up to 28.7 µM
Outline: as §1

PC49 = test: as above; conditions: P. falciparum in erythrocytes, SYBR Green DNA, 72 h; series mostly up to 28.7 µM
Outline: as §1

SC27B = test: as above; conditions: P. falciparum in erythrocytes, SYBR Green DNA, 72 h; series mostly up to 28.7 µM
Outline: as §1

TAB109 = test: as above; conditions: P. falciparum in erythrocytes, SYBR Green DNA, 72 h; series mostly up to 28.7 µM
Outline: as §1

TAB113 = test: as above; conditions: P. falciparum in erythrocytes, SYBR Green DNA, 72 h; series mostly up to 28.7 µM
Outline: as §1

TAB165 = test: as above; conditions: P. falciparum in erythrocytes, SYBR Green DNA, 72 h; series mostly up to 28.7 µM
Outline: as §1

[1] = target: Nuclear receptor subfamily 1 group I member 2 (Rattus norvegicus) (UniProt Q9R1A7); test: qHTS assay for small molecule activators of the rat pregnane X receptor (rPXR) signaling pathway (AID 651751; call rule not given here; note: 0% is about no effect); conditions: rPXR reporter cells, luciferase (One-Glo), 24 h
[2] = qHTS assay for small molecule activators of the human pregnane X receptor (PXR) signaling pathway (AID 720659; call rule not given here; note: 0% is about no effect)

Sequence of Nuclear receptor subfamily 1 group I member 2 (Rattus norvegicus) (Q9R1A7 whole entry, looked up): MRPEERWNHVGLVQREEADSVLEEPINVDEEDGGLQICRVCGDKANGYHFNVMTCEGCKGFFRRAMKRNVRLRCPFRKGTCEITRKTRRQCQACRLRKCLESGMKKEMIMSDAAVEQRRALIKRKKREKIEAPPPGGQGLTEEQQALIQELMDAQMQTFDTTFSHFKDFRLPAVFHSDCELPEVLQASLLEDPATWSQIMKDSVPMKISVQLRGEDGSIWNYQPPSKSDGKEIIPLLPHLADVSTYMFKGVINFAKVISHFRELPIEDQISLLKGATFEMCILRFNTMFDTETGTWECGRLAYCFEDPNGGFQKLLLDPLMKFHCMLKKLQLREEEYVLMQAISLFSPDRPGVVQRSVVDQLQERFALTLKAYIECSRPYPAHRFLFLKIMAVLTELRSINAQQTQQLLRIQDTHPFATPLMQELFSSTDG

CN1[C@H]2CC(OC(=O)[C@H](CO)c3ccccc3)C[C@H]1[C@H]1O[C@H]12 (stereo partly drawn)
inactive: Potency (CP260) | Potency (CP262) | Potency (CP265) | Potency (CP266) | Potency (CP268) | Potency (CP269) | Potency (CP286) | Potency (CP291) | Potency (CP297) | Potency (CP305) | Potency (CP315) | Potency (CP325) | Potency (CP329) | Potency (CP335) | Potency (DFO2036) | Potency (DIV14) | Potency (DIV17) | Potency (DIV30) | Potency (Dd2) | Potency (ECU) | Potency (FAB9) | Potency (GB4) | Potency (HB3) | Potency (ICS) | Potency (JCK) | Potency (N140) | Potency (P93_24) | Potency (P94_40) | Potency (PAD) | Potency (PC15) | Potency (PC26) | Potency (PC49) | Potency (SC27B) | Potency (TAB109) | Potency (TAB113) | Potency (TAB165) | max response [1] -5.42% and 5.83% | outcome [2]
